Among the data in the supplement of paper PMC12819154, “High-throughput peptide-centric local stability assay extends protein–ligand identification to membrane proteins, tissues and bacteria” (Nature Structural & Molecular Biology, 2025) are log2 fold change values, retold here.

Compound in this assay: CN[C@@H]1C[C@H]2O[C@@](C)([C@@H]1OC)n1c3ccccc3c3c4c(c5c6ccccc6n2c5c31)C(=O)NC4 [staurosporine]
Briefly: log2 fold change of tryptic peptide abundance, ligand vs vehicle (limited proteolysis) (log2 ratio); higher = more trypsin-susceptible (destabilized). Conditions: ligand concentration: 20 uM; sample: K562 cleared lysate; digestion: 4 min, 22 C (HT-PELSA RT4min, Orbitrap Astral).

UniProt Q96CW1, sequence (Q96CW1 whole entry): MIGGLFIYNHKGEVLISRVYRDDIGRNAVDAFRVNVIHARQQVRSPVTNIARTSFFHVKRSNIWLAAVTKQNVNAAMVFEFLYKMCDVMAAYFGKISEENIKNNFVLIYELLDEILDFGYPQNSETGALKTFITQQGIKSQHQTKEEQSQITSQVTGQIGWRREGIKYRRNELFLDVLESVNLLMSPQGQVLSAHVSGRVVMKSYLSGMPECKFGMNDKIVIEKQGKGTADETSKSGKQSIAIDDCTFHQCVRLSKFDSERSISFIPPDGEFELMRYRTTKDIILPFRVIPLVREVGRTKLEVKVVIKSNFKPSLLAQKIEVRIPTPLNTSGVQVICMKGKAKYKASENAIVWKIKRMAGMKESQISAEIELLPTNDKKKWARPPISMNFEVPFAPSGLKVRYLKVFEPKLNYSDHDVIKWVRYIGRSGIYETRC
UniProt Q9UBS0, sequence (Q9UBS0 whole entry): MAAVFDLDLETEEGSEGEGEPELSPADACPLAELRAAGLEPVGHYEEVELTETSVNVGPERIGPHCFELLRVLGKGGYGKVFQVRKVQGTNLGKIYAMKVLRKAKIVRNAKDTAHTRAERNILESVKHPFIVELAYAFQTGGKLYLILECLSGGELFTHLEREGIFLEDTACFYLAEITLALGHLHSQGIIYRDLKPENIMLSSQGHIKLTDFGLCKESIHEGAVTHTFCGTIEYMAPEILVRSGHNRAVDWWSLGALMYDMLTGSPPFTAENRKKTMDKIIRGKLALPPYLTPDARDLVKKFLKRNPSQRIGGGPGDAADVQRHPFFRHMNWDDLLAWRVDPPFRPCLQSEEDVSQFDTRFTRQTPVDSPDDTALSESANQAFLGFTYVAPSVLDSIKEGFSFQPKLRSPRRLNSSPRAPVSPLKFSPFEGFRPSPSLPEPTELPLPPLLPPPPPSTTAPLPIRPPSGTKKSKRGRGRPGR
UniProt O75494, sequence (O75494 whole entry): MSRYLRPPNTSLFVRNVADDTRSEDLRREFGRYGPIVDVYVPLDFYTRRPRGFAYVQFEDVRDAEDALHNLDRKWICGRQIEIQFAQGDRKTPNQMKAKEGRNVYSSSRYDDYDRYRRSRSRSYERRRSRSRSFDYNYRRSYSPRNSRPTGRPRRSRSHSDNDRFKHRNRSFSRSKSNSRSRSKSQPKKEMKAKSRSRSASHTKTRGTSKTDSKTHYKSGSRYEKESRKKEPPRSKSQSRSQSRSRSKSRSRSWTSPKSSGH
UniProt Q02750, sequence (Q02750 whole entry): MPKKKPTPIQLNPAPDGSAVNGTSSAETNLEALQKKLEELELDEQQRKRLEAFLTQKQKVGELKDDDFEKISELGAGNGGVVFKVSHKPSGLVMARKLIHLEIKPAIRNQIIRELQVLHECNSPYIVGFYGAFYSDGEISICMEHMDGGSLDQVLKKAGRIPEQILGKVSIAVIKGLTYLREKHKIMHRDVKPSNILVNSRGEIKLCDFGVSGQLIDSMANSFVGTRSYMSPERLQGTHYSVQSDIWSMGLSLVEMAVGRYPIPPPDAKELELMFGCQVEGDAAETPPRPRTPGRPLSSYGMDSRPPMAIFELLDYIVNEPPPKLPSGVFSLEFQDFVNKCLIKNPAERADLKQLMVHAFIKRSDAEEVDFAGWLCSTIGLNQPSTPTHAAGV
UniProt P84022, sequence (P84022 whole entry, looked up): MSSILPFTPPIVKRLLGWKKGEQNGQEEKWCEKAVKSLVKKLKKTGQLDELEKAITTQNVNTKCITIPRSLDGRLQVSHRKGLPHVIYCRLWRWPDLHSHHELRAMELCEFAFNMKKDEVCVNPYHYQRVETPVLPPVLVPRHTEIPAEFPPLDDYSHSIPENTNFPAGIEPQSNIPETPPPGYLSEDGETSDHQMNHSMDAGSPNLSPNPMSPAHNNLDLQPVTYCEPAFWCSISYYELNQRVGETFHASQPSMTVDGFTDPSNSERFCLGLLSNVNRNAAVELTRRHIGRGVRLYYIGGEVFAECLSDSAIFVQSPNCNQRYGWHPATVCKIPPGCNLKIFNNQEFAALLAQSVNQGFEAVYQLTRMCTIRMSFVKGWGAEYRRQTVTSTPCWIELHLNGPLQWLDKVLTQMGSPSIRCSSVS
UniProt P50750, sequence (P50750 whole entry): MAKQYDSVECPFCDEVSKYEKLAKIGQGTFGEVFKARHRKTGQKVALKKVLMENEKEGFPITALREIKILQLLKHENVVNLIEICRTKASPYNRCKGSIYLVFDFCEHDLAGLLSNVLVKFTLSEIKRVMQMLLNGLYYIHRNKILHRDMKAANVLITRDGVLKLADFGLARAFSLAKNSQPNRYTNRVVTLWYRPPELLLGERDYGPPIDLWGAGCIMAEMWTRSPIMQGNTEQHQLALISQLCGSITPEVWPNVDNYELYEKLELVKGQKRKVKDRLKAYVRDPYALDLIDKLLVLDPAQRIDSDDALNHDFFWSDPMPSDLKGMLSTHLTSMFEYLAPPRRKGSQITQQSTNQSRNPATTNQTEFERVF
UniProt P53667, sequence (P53667 whole entry, looked up): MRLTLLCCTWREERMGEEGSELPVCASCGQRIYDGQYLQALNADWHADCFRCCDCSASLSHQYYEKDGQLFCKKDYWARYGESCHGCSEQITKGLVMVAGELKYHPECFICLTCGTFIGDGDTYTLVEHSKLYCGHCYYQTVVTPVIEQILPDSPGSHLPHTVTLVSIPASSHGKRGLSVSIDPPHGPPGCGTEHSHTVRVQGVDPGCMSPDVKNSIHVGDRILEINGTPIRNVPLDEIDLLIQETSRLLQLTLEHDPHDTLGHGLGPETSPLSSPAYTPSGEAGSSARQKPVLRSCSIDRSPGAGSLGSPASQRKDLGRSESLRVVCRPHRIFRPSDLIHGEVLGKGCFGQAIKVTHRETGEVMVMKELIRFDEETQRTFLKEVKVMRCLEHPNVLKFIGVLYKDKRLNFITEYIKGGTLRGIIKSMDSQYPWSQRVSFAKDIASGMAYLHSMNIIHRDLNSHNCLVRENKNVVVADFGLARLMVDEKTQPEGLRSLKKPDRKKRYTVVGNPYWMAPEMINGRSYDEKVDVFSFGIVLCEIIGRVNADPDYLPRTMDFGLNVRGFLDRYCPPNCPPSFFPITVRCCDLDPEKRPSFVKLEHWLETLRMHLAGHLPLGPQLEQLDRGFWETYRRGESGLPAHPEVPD
UniProt Q9BQG0, sequence (Q9BQG0 whole entry): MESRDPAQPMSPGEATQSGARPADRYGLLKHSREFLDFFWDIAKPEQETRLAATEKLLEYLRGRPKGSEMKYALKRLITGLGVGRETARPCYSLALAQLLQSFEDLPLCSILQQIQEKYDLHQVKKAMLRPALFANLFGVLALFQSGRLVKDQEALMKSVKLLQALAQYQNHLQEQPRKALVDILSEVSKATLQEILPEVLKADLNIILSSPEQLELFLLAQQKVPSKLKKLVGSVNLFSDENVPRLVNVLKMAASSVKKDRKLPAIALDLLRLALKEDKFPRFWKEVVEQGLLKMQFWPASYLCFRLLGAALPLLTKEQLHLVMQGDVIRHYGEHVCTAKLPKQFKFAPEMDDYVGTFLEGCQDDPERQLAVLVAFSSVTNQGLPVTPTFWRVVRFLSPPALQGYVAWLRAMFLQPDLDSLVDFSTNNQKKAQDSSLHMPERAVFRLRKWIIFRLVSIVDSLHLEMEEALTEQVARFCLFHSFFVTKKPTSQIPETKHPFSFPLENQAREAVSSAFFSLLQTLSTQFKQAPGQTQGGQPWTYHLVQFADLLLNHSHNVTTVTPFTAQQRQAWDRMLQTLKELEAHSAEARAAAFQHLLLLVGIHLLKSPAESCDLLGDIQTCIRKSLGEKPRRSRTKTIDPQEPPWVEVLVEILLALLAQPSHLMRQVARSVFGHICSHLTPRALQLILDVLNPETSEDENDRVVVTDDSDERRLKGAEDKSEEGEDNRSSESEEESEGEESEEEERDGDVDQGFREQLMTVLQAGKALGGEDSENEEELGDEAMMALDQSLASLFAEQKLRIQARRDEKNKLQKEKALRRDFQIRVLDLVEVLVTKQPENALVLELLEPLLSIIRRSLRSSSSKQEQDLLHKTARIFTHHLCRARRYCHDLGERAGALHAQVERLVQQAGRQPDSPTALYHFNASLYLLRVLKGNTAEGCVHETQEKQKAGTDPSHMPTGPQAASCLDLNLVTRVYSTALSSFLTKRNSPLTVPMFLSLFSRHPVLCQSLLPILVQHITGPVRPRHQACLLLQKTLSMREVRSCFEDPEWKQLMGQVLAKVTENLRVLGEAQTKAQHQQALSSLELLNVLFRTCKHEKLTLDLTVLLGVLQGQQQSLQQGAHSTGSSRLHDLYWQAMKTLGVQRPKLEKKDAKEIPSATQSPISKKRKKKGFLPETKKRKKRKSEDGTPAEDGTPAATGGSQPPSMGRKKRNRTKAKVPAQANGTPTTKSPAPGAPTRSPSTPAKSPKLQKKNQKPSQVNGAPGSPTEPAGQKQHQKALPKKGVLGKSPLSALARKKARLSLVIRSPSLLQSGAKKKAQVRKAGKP
UniProt Q0VDG4, sequence (Q0VDG4 whole entry): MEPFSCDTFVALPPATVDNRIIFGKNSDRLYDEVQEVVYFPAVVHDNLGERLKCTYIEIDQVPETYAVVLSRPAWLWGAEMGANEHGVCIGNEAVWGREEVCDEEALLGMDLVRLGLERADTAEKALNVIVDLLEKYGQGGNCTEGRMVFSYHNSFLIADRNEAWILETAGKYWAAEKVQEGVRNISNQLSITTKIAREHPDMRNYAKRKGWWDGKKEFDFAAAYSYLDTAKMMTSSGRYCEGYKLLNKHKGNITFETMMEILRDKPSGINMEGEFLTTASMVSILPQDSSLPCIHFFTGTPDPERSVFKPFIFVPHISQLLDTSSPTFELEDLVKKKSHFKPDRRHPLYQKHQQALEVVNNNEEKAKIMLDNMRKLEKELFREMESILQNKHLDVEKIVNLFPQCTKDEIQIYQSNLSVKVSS

On to “TIMM44 (peptide sequence: ALSQGVESVKK, peptide start residue: 178) (UniProt O43615)”, for which the log2 fold change was 0.555. As to “UniProt P84022 (peptide sequence: TGQLDELEK, peptide start residue: 45)”, the log2 fold change was 0.887. Next, “PMPCA (peptide sequence: LYLNVLNR, peptide start residue: 363) (UniProt Q10713)”: -0.407; “MYBBP1A (peptide sequence: VLKGNTAEGCVHETQEK, peptide start residue: 933) (UniProt Q9BQG0)”: 2.16; “CDK9 (peptide sequence: EGFPITALR, peptide start residue: 57) (UniProt P50750)”: -1.73. Turning to “UniProt Q9UBS0 (peptide sequence: HPFIVELAYAFQTGGK, peptide start residue: 128)”, the log2 fold change is -0.89.

Consider “UniProt O75494 (peptide sequence: SFDYNYR, peptide start residue: 133)”, for which the log2 fold change was found to be 0.608. Turning to “UniProt Q02750 (peptide sequence: SYMSPER, peptide start residue: 228)”, the log2 fold change was 3.08.

With “LIMK1 (peptide sequence: VNADPDYLPR, peptide start residue: 546) (UniProt P53667)”, the log2 fold change is -1.05. Next, “SCRN3 (peptide sequence: IMLDNMR, peptide start residue: 369) (UniProt Q0VDG4)”: 0.327. Under “UniProt Q96CW1 (peptide sequence: TFITQQGIK, peptide start residue: 131)” stands 0.558.
